The values below come from PubChem BioAssay (NCI).

The panel holds about 83,000 compounds, 20% with a hit somewhere; the sample as a whole holds those more often.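 Results are percent growth after 48 hours of single-concentration exposure. 100 means growth as in untreated cells, lower positive values show inhibition; negative values down to -100 show cell death.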 Values without a mark were called inactive. The source made the active and inactive calls. The calls were made as follows: active = growth percent below 10; inactive = the rest.

Among the test systems are T-47D breast; BT-549 breast; MDA-MB-435 melanoma; SW-620 colon; HCT-116 colon; HCC-2998 colon; KM12 colon; MCF7 breast.
Assay in all cases: NCI-60 one-dose screen, 48 h (100 = growth as untreated, 0 = no growth, -100 = all killed)
Conditions in all cases: 10 µM

Turning to `CCOC(=O)c1cc(C(=O)c2cc(OC)c(OC)c(OC)c2)n2ccc(-c3cc[n+](CC(=O)c4cc(OC)c(OC)c(OC)c4)cc3)cc12`, the growth with T-47D breast was 50.1%; in the test with BT-549 breast, -10.9% (active); with MDA-MB-435 melanoma, 68.7%; with SW-620 colon, -64.8% (active); with HCT-116 colon, -61.2% (active); in the test on HCC-2998 colon, 109%. In addition, the growth in the test on KM12 colon is 45.3%.
As for `O=C(CSc1nnc(-c2ccc(Cl)cc2)o1)Nc1ccc(C(=O)/C=C/c2ccc(Cl)cc2)cc1`, the growth was 98.6% with T-47D breast; 133% in the test with BT-549 breast; 98.1% with MDA-MB-435 melanoma; 101% with SW-620 colon; 78% in the test with MCF7 breast; 103% in the test with HCT-116 colon. The growth in the test on HCC-2998 colon was 93.1%; in the test with KM12 colon, 97.8%.
As for `CC(C)(C)OC(=O)N1CCc2c(sc3ncnc(N/N=C/c4cccc5ccccc45)c23)C1`, the growth is 12.6% with T-47D breast; 58.7% in the test on BT-549 breast; -11.7% (active) with MDA-MB-435 melanoma; 27.3% with SW-620 colon; 2.21% (active) in the test with MCF7 breast; 10.5% in the test with HCT-116 colon. The growth in the test on HCC-2998 colon was 37.1%; in the test with KM12 colon, 23.4%.
As to `Cc1ccc2nc(Cl)c(-c3nc4ccccc4o3)cc2c1`, the growth was 83.9% in the test with T-47D breast; 88.5% in the test on BT-549 breast; 99.8% in the test on MDA-MB-435 melanoma; 103% in the test on SW-620 colon; 92.4% in the test with MCF7 breast; 97.3% with HCT-116 colon. Besides, the growth is 87.8% in the test on HCC-2998 colon and 89.5% with KM12 colon.
On to `CCCN1CN2C(=O)N3CN(CCC)CN4C(=S)N(C1)C2C34` (stereo not drawn), for which the growth was 90% with T-47D breast; 89.5% with BT-549 breast; 106% in the test on MDA-MB-435 melanoma; 108% in the test with SW-620 colon; 82.9% with HCT-116 colon; 106% in the test with HCC-2998 colon. Besides, the growth in the test with KM12 colon was 101%.
In the case of `COc1ccc(Cl)cc1Nc1nc(C(F)(F)F)ccc1C(=O)N/N=C/c1cc(OC)c(OC)c(OC)c1`, the growth in the test with T-47D breast was 29.7%; in the test on BT-549 breast, 15.9%; in the test with MDA-MB-435 melanoma, 37.1%; in the test on SW-620 colon, 16.7%; in the test on MCF7 breast it was 17.8%; in the test with HCC-2998 colon, 8.93% (active). Besides, in the test with KM12 colon, the growth was 30.6%.
For `O=C(Nc1ccccc1)Nc1ncnc2c1ncn2-c1ccccc1`, the growth with T-47D breast was 51.3%; with BT-549 breast, 89.4%; with MDA-MB-435 melanoma it was 84.8%; with SW-620 colon, 94%; in the test on MCF7 breast, 78.9%; in the test with HCT-116 colon, 29.2%. Moreover, the growth was 92.6% in the test with HCC-2998 colon and 87.4% with KM12 colon.
Take `COc1ccc(CCN2CCC(Nc3nc4ccccc4n3Cc3ccc(F)cc3)CC2)cc1`: the growth in the test with T-47D breast is -3.86% (active); with BT-549 breast it was 31.9%; in the test with MDA-MB-435 melanoma, -91.7% (active); in the test with SW-620 colon, -54.8% (active); in the test on HCT-116 colon it was -39.4% (active); with HCC-2998 colon it was -84.6% (active). The growth in the test on KM12 colon is 17.7%.
With `O=C(Nc1cc([N+](=O)[O-])c2[nH]c(=O)c3ccccc3c2c1)C(F)(F)F`, the growth is 105% in the test with T-47D breast; 86.5% in the test with BT-549 breast; 102% in the test on MDA-MB-435 melanoma; 64.5% in the test on SW-620 colon; 82% in the test on MCF7 breast; 56.5% with HCT-116 colon. In addition, the growth with HCC-2998 colon is 89.3%; with KM12 colon it was 87.2%.
With `CCCCC(CC)CN=C(N)NC(N)=NCCCCCCN=C(N)NC(N)=NCC(CC)CCCC` (stereo not drawn), the growth with T-47D breast was -54.3% (active); in the test with BT-549 breast, -85.2% (active); in the test on MDA-MB-435 melanoma it was -94% (active); in the test with SW-620 colon, -78% (active); with HCT-116 colon, -85.6% (active); in the test on HCC-2998 colon, -88.8% (active). For the same molecule, the growth in the test with KM12 colon is -94.4% (active).
With `CCc1ccc(C2=NN(c3ccc(S(C)(=O)=O)cc3)C(=O)CC2)cc1`, the growth is 41.4% with T-47D breast; 21.9% in the test with BT-549 breast; -24.3% (active) in the test on MDA-MB-435 melanoma; 12.4% in the test with SW-620 colon; 26% with MCF7 breast; 15.7% with HCT-116 colon. Further, the growth is 46.6% with HCC-2998 colon and 17.3% in the test on KM12 colon.
As to `Nc1nc(-c2cccnc2)nc2c1sc(=S)n2-c1ccccc1`, the growth is 90.8% with T-47D breast; 101% in the test with BT-549 breast; 111% in the test with MDA-MB-435 melanoma; 104% in the test on SW-620 colon; 94.4% in the test with MCF7 breast; 70.7% with HCT-116 colon. The figures for the growth in the test with HCC-2998 colon and in the test on KM12 colon were 105% and 99%, respectively.
Turning to `COc1cc(NC(=O)C2=C(N3CCOCC3)/C(=C/c3ccc(Cl)cc3)CC2)cc(OC)c1OC`, the growth is 71.1% in the test on T-47D breast; 103% with BT-549 breast; 75.3% in the test with MDA-MB-435 melanoma; 100% in the test on SW-620 colon; 73.3% in the test with MCF7 breast; 65.7% with HCT-116 colon. Also, in the test on KM12 colon, the growth was 97.3%.
As for `CNS(=O)(=O)Oc1ccc(-c2sc3cc(OS(=O)(=O)NC)ccc3c2C(=O)c2ccc(OCCN3CCCCC3)cc2)cc1`, the growth with T-47D breast is 60.8%; in the test with BT-549 breast, 73.7%; in the test with MDA-MB-435 melanoma, 70%; with SW-620 colon it was 65.1%; with MCF7 breast it was 30.5%; in the test on HCT-116 colon it was 33.4%. For the same molecule, the growth with HCC-2998 colon is 93.8%; in the test on KM12 colon, 80.2%.
As for `CCCCN1C(=O)CC(SC2CC(=O)N(CCCC)C2=O)C1=O` (stereo not drawn), the growth with T-47D breast was 106%; with BT-549 breast, 104%; in the test on MDA-MB-435 melanoma, 108%; in the test on SW-620 colon, 110%; in the test on MCF7 breast it was 102%; in the test on HCT-116 colon, 105%. The growth with KM12 colon was 107%.
